Screening data (PubChem BioAssay)
Compounds with a hit are over-represented: about 7.9% of the library has one in this group of screens.
HT1080 IDH1KD tx: kills HT-1080 cells with IDH1 knockdown. HT-1080 IDH1 knockdown viability, ATP luminescence, 48 h. Potency, µM (top dose mostly 46.1 µM), inactives show at the top dose activity, negative = toxicity, hits mostly cytotoxic. 2% of 360,000 active;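 further: 0% = DMSO wells and -100% = cell-free medium wells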
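Assay cells: HT-1080 with IDH1 knockdown, 750 per well, RPMI/5% FBS. Exposure: 48 h at 37 °C following 2 h pre-incubation. Read: CellTiter-Glo luminescence; fitted concentration-response, curve class assigned.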
KB-V1 cytotox: kills drug-selected multidrug resistant KB-V1 cells; KB-V1 MDR cells viability, CellTiter-Glo, 72 h; Potency, µM (titrated, usually from 46.1 µM), hits mostly cytotoxic; 3.4% of 400,000 active; further: on the % scale 0 is the no-effect control and ±100 the full control effect; nearly all actives have a fitted effect of over 60% in size
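Potencies derive from concentration-effect curves fitted to normalized luminescence (CellTiter-Glo) of KB-V1 cells treated for 72 h at 37 degrees C in phenol-red-free DMEM containing 10% FBS.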
KB-3-1 tox: kills parental KB-3-1 adenocarcinoma cells. KB-3-1 viability, CellTiter-Glo ATP luminescence, 72 h. Potency, µM (top dose mostly 46.1 µM), most hits filed as cytotoxic. 1.4% of 400,000 active. AID 1347075; further: on the % scale 0 is the no-effect control and ±100 the full control effect; nearly all actives have a fitted effect of over 60% in size
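KB-3-1 cells, DMEM (no phenol red) + 10% FBS; compound by pin transfer, 72 h, 37 °C. Readout: CellTiter-Glo luminescence after 10 min. Data normalized, curve-fitted.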
HT1080-NT tox: kills 2HG-producing HT-1080-NT fibrosarcoma cells; AID 686970; 1.6% of 360,000 active; HT-1080-NT fibrosarcoma viability, CellTiter-Glo ATP luminescence, 48 h; Potency, µM (highest dose often 46.1 µM), without a hit: at the highest dose activity, negative = less viability, most hits filed as cytotoxic;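 further: NT is the 2HG producing partner of a matched IDH1 knockdown line; 0% = DMSO-treated cells and -100% = media-only wells without cells; nearly all actives have a fitted effect of over 55% in size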
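Read-out is CellTiter-Glo luminescence after 10 minutes at room temperature, following 48 hours' compound treatment of HT-1080-NT cells (750 cells/well, RPMI, 5% FBS, 37 degrees C).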
SW480 rereplic: inducers of DNA re-replication in SW480 colon cancer cells. SW480 DNA re-replication, Hoechst DNA content imaging, 48 h. Potency, µM (doses to about 46.1 µM), for the others: top-dose re-replication activation, usual class: activators. 1.8% of 340,000 active; further: % of control where 0% means no effect; nearly all actives have a fitted effect of over 55% in size
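First, 250 cells per well were seeded. Next, compound or vehicle (23 nL) was pinned in, plates sat 48 hr at 37 C. Finally Hoechst was added for 40 min before fluorescence scanning.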
MCF10A rerep: DNA re-replication induction in MCF 10a cells. Potency, µM (highest dose often 46.1 µM), for inactives: at the top dose activity, positive = re-replication, hits mostly activators. 2.9% of 350,000 active. MCF 10A DNA re-replication, Hoechst nuclear intensity, 48 h; further: % of control where 0% means no effect; nearly all actives have a fitted effect of over 50% in size
Active calls of the source: *; i = inactive; ? = inconclusive; / = not tested or not shown; [ ] = dose if it differs, or a comment. The call rests on the fitted dose curve; in most records, active means well fitted curve in the direction sought with a large enough effect; inconclusive means small, poorly fitted or top-dose-only effect, or another doubt; inactive means no such curve, though single readings can be large; an effect the other way counts as inactive or inconclusive. Potency means the concentration at half of the fitted maximal effect.

SMILES | HT1080 IDH1KD tx | KB-V1 cytotox | KB-3-1 tox | HT1080-NT tox | SW480 rereplic | MCF10A rerep
COc1ccc2ccccc2c1CNC(C)CCc1ccccc1 (centres undefined) | 18µM* | i | i | ? | ? | ?
N#Cc1c(N)n(-c2cccc(Cl)c2)c2nc3ccccc3nc12 | / | i | i | / | / | /
CCOC(=O)N1CCC(NC(=O)c2cnn(-c3ccc(C)cc3C)c2C2CCN(C(=O)OC(C)(C)C)CC2)CC1 | / | i | i | / | / | /
Cc1ccsc1/C=C/C1=Cc2c(sc(NC(=O)CSc3n[nH]c(N)n3)c2C#N)C(C)(C)C1 | 13µM* | i | i | 22µM* | 15µM* | ?
CC(=O)N1CCc2c(sc3c2c(=O)n(-c2ccccc2C)c(=O)n3CC(=O)c2ccccc2)C1 | / | i | i | / | / | /
CC1COc2ccccc2N1S(=O)(=O)c1ccc(Cl)cc1 (centres undefined) | -25% | i | i | -13% | ? | 21µM*
COc1ccc2c(c1)CCc1c(C(=O)N3CCCc4ccccc43)noc1-2 | ? | 7.3µM* | 21µM* | ? | 12% | ?
COc1ccc(S(=O)(=O)N2c3cc(C)ccc3OCC2C(C)(C)C)cc1 (centres undefined) | 5.8µM* | 5.2µM* | 5.8µM* | 5.8µM* | 5.8µM* | 2.6µM*
CN1CC[C@]23c4ccccc4N[C@H]1[C@]21CCN(C)[C@H]3Nc2ccccc21 | -2% | i | i | 16% | -20% | -28%
CC(C)c1ccc(S(=O)(=O)c2nnn3c2nc(N2CCOCC2)c2sccc23)cc1 | / | i | i | / | / | /
Cc1cc(NC(=O)c2cc(-c3ccncc3)nc3ccccc23)ccc1Br | -21% | 8.2µM* | ? | 3% | 10% | ?
CCCCC(=O)Nc1ccc(C(=O)N(CC)c2ccccc2C)cc1 | ? | 15µM* | i | ? | ? | 20%[9.22 µM]
CCOc1cc(C2c3c(-c4ccccc4O)n[nH]c3C(=O)N2Cc2cccnc2)ccc1O (centres undefined) | / | i | i | / | / | /
COc1ccccc1C(NC(=O)C1CCN(CCOc2ccc(Cl)cc2Cl)CC1)c1ccccn1 (centres undefined) | 15µM* | i | i | ? | / | /
CC(=O)c1ccc(N2CCN(C(=O)c3cc(-c4ccncc4)nc4ccc(Cl)cc34)CC2)cc1 | 1% | 9.2µM* | i | -2% | -4% | 1%
COC(=O)c1ccc(COc2ccc(/C=C(\C#N)c3nc4ccccc4[nH]3)cc2OC)o1 | 3% | ? | i | 0% | 5% | ?
COC(=O)c1cc2c(ccn2-c2ccc(F)cc2)n1C(C)C | 4% | i | i | 3% | 18% | ?
CCCCCCCCN1C(=O)[C@H](CC(=O)NCc2ccccc2)C[C@@]2(C(=O)OC)CC(C)(C)CC=C12 | ? | 18µM* | ? | ? | / | /
O=C(NCc1ccco1)c1cc([N+](=O)[O-])ccc1N1CCCCC1 | -7% | i | i | -6% | 3% | ?
OC[C@H]1O[C@@H](c2nc(-c3ccccc3Br)no2)[C@H](O)[C@@H]1O | 15µM* | ? | 7.3µM* | 10µM* | / | /
CCOC(=O)N1CCN(S(=O)(=O)Cc2ccccc2)CC1 | 5% | i | i | 9% | -1% | 2%
COc1ccc(-c2nn(-c3ccc(F)cc3F)c3c2cnc2ccc(F)cc23)cc1 | / | i | i | / | / | /
Cc1ccn2c(=O)nc(SCC(=O)c3ccccc3)nc2c1 | 2% | i | i | 0% | -6% | 1%
COc1cccc(C(=O)N(Cc2ccccc2)Cc2cc3cc4c(cc3[nH]c2=O)OCCO4)c1 | ? | i | i | ? | -1% | 25%
CCOc1cc(C2NN=C(c3ccc(C)cc3)S2)ccc1O (centres undefined) | 11% | ? | i | -4% | -7% | 18µM*
